In the supplement of paper PMC11732987, “Enantioselective OTUD7B fragment discovery through chemoproteomics screening and high-throughput optimisation” (Communications Chemistry, 2025):

How the values were obtained:
Assay in all cases: log2 ratio of Biotin-Ahx-Ub-VS probe labelling (fragment/DMSO); higher = less target engagement (more negative = stronger competition), active = hit call of the paper (q ≤ 0.05, log2 ratio ≤ -1)
Conditions in all cases: compound concentration: 200 uM; treatment time: 3 h
ALG13 = biological target: T1, ALG13 (UniProt Q9NP73)
T1 sequence (whole entry): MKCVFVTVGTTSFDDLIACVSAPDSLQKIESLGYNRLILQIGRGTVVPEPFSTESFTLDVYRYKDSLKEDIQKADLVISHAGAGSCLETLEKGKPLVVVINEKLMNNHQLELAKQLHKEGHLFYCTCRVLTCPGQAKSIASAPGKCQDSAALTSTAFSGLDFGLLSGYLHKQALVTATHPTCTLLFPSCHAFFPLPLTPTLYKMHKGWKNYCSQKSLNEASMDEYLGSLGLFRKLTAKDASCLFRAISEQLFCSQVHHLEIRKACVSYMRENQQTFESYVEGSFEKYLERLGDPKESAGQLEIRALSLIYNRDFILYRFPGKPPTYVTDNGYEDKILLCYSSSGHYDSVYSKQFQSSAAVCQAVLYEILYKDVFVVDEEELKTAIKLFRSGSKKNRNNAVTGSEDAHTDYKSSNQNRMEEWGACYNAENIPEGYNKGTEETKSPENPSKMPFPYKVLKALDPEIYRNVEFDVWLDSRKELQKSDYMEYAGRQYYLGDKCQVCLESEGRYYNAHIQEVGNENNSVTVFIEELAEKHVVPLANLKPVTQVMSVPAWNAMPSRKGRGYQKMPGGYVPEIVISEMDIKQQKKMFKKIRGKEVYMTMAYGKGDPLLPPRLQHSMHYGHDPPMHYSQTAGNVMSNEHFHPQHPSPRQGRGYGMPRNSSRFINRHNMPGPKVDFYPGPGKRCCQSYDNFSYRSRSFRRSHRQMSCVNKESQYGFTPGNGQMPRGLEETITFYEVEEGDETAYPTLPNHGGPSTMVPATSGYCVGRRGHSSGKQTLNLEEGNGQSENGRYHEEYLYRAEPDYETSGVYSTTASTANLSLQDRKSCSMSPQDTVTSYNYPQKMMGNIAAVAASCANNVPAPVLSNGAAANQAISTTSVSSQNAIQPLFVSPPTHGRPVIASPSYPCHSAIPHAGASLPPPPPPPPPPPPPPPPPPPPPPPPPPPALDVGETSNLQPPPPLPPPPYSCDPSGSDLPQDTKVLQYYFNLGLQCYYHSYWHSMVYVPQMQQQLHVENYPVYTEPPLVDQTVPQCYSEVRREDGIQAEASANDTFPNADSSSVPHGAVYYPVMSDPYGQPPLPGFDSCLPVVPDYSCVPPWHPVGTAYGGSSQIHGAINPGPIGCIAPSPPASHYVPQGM
Method in brief: (§1)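 Fragment (200 µM) or vehicle was incubated for 3 h with triplicate HEK293T lysate samples of 495 µg, which were then treated with Biotin-Ahx-Ub-VS at 0.5 µM final for 1 h. Labelled DUBs were enriched on NeutrAvidin, digested with LysC and trypsin, and analysed by diaPASEF LC-MS/MS. Values are average log2 fragment/vehicle ratios from an unpaired t-test on global-median-normalised Spectronaut label-free quantities, using proteins with ≥2 unique peptides.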

ATXN3 = ATXN3 (UniProt P54252)
Method in brief: as §1

BAP1 = biological target: T2, BAP1 (UniProt Q92560)
T2 sequence (whole entry): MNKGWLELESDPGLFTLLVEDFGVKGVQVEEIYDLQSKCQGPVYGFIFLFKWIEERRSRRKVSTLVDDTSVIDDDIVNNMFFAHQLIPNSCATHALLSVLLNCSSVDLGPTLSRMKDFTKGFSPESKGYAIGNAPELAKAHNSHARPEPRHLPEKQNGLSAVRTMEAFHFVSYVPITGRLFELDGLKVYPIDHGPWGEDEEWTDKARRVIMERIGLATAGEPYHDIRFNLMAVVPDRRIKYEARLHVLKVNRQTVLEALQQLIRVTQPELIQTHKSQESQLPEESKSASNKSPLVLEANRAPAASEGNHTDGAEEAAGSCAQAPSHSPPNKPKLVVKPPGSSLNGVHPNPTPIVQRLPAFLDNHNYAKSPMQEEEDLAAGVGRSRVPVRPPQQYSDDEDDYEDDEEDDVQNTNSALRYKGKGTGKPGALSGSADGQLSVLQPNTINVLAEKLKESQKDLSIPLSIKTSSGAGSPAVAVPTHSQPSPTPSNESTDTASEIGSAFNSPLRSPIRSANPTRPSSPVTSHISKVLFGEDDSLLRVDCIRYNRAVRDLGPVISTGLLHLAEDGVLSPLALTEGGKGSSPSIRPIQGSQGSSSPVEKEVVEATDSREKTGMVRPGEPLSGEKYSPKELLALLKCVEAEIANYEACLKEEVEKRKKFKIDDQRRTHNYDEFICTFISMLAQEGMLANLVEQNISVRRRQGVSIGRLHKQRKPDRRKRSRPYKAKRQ
Method in brief: as §1

EIF3F = EIF3F (UniProt O00303)
Method in brief: as §1

EIF3H = EIF3H (UniProt O15372)
Method in brief: as §1

FAM105A = biological target: T3, FAM105A (UniProt Q9NUU6)
T3 sequence (whole entry): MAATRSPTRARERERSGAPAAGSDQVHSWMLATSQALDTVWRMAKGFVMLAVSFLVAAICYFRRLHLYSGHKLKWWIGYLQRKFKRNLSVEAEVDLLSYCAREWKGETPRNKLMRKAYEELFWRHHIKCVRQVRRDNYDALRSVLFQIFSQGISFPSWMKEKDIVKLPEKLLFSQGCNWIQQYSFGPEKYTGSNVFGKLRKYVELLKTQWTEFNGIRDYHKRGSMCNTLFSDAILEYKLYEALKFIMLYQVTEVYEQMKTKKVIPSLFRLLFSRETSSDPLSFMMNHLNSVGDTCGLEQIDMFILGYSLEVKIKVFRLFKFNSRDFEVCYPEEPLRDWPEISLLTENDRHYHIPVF
Method in brief: as §1

OTUB1 = OTUB1 (UniProt Q96FW1)
Method in brief: as §1

OTUD4 = biological target: T4, OTUD4 (UniProt Q01804)
T4 sequence (whole entry): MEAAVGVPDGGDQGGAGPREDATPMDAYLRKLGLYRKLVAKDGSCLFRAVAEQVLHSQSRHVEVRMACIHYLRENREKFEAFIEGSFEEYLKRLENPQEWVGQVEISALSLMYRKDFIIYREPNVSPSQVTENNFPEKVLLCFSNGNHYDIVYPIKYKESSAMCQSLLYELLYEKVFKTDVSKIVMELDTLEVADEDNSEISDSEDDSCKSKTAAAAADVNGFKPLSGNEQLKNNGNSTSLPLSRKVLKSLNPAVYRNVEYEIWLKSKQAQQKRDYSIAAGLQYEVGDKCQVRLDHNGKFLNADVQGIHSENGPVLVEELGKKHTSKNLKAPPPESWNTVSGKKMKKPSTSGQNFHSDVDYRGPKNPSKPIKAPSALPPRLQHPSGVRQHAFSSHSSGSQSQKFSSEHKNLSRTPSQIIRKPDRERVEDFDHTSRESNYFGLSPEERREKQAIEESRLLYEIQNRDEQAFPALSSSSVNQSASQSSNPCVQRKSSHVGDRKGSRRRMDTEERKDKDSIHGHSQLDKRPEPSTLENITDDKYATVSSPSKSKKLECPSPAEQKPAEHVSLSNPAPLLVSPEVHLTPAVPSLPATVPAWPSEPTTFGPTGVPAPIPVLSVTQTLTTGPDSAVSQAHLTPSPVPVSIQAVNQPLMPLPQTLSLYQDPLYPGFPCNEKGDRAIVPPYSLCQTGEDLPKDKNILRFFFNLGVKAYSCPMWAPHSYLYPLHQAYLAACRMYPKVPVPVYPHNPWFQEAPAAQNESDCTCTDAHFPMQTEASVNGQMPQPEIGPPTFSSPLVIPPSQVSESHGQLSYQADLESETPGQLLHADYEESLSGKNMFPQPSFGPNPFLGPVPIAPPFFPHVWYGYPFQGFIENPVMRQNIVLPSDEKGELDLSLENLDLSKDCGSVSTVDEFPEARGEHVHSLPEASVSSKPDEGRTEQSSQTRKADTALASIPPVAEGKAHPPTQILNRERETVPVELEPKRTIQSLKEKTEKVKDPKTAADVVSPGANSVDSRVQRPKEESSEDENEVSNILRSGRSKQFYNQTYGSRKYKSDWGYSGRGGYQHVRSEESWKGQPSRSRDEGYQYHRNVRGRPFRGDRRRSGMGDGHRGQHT
Method in brief: as §1

OTUD5 = biological target: T5, OTUD5 (UniProt Q96G74)
T5 sequence (whole entry): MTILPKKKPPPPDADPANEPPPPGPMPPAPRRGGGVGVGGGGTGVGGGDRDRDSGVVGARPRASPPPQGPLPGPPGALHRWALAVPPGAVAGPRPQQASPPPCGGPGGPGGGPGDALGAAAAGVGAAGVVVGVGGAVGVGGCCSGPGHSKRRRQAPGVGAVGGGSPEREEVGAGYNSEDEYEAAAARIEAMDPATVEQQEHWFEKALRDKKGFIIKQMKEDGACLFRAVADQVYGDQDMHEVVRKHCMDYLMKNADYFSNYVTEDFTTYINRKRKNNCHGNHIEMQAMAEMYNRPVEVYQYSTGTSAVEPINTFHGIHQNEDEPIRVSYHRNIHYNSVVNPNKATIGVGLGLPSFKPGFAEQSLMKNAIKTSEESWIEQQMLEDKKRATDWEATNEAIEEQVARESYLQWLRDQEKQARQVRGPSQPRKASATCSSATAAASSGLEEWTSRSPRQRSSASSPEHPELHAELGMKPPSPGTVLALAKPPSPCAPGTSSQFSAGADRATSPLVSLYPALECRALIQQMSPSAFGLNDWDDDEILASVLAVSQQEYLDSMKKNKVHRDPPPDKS
Method in brief: as §1

Measured: log2 ratio of Biotin-Ahx-Ub-VS probe labelling

OTUB1, sequence (Q96FW1 whole entry): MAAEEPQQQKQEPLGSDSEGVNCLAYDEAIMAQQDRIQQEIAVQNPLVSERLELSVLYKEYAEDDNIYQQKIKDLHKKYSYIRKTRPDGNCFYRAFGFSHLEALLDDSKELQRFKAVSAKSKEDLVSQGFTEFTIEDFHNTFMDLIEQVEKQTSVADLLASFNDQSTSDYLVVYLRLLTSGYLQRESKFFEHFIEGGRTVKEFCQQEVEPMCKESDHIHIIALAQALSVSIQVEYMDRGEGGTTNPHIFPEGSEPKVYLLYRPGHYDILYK
ATXN3, sequence (P54252 whole entry): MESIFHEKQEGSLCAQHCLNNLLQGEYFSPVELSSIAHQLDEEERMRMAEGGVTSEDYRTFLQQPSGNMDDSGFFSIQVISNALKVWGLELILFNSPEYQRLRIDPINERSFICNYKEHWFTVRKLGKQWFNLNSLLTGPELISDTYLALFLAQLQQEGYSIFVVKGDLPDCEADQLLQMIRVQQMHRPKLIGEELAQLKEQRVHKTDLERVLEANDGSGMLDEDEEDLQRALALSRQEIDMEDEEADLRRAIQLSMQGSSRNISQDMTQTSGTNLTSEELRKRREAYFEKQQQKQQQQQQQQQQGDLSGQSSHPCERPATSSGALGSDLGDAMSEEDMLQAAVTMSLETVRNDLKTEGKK
EIF3H, sequence (O15372 whole entry): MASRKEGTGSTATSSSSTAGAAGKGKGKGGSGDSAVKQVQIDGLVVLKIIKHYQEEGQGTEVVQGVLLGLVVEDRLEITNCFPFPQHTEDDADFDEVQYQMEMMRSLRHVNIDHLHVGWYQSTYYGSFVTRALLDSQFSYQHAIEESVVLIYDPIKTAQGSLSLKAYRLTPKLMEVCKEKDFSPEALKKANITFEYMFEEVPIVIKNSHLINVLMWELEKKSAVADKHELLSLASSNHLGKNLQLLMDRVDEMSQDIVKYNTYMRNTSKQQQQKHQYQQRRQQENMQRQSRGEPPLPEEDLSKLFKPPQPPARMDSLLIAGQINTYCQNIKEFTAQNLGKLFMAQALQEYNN
EIF3F, sequence (O00303 whole entry): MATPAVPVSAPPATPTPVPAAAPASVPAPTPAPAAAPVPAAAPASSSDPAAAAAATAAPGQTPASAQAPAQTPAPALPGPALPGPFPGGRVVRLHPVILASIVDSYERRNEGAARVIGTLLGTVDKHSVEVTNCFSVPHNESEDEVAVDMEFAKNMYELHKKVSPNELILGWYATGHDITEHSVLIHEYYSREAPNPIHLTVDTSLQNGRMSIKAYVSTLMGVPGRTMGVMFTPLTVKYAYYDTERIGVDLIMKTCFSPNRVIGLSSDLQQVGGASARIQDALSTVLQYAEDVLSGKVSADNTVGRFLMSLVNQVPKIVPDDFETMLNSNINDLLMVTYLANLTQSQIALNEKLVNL

O=C(CCl)Nc1cc(Cl)ccc1-n1cncn1
active: BAP1 -3 | OTUD5 -1.05
inactive: ALG13 0.0898 | ATXN3 -0.881 | EIF3F -0.457 | EIF3H 0.376 | FAM105A 0.14 | OTUB1 -0.487 | OTUD4 -0.779
